Our source for the outcome and AC50 values is PubChem BioAssay (EPA / NIEHS).

Several values for one entry are separate records, joined by “and”; a condition that tells them apart may be missing. Equal entries are not always repeated. More than one record can exist for a structure, and the calls need not agree. Activity calls are given as the source filed them. The calls were made as follows: active = hit-call score of the fitted dose curve at least 0.9, where 1 is the maximum; inactive = score below 0.9.

One may read the AC50 as the midpoint of the concentration-response curve, whichever way the signal moves.

The test in a line: CCTE_Shafer_MEA_dev_firing_rate_mean: CCTE's Neural Network Formation Assay for Mean Firing Rate, Shafer Lab (AID 2284031).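 As to AC50: curve fitted for loss of firing so AC50 reflects decreased mean firing rate.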 How it is done:
CCTE_Shafer_MEA_dev assay is conducted using Axion Biosystems 48 well microelectrode array (MEA) plates and Maestro recording system. Each well of the MEA plate contains a grid of 16 microelectrodes embedded in the culture surface. Electrically active cells, such as neurons, can be cultured over the electrodes, and electrical activity in these cells can be recorded extracellularly. The spontaneous firing of neurons is captured from each electrode on a microsecond timescale providing both temporally and spatially precise data. […] The CCTE_Shafer_MEA_dev assay uses primary cultures of rat cortical neurons. Recordings are made on days post-plating 5, 7, 9 and 12. As these cultures mature over time, neural networks develop functional activity and form cohesive networks in which electrical activity can be highly coordinated. CCTE_Shafer_MEA_dev_firing_rate_mean is 1 of 19 assay components of the CCTE_Shafer_MEA_dev assay. It measures the frequency of spikes (action potential firings) as the total number of spikes divided by the length of the recording in a microelectrode array (MEA) using Axion Biosystems Maestro 768 channel amplifier with the AxIS adaptive spike detector. The firing rate is averaged across the active electrodes to report a well-mean value. To collapse across multiple recordings made on days post-plating 5, 7, 9 and 12, the trapezoidal area-under-the-curve of the component is calculated.Data from the assay component CCTE_Shafer_MEA_dev_firing_rate_mean was analyzed into 1 assay endpoint. This assay endpoint, CCTE_Shafer_MEA_dev_firing_rate_mean, was analyzed in the negative analysis fitting direction relative to DMSO as the negative control and baseline of activity. Using a type of functional reporter, gain or loss-of-signal activity can be used to understand electrical activity.
On the day prior to culture, each well was coated thoroughly with 150 uL of 0.05% polyethyleneimine (PEI, Sigma Cat P3143) in 50 mM HEPES (Sigma Cat H7523) at a pH of 8. The plate was incubated at 37C for one hour. PEI was rinsed out with 500 uL of sterile water three times. Plates were stored at 4C until the day of culture. This culture was plated at a seeding density of 1.5 x 10^5 cells/well on a 48-well MEA plate, prepared as described above. Cells were administered via a 25 uL media/laminin ([…]; Sigma Cat L2020-1MG) drop directly onto the microelectrode array, as adding the cells with the laminin results in better attachment than pre-coating with laminin. After 2 hours, an additional 475 uL of cortical media was added and the cells returned to the incubator. Exposure starts at day 0 of plating and is continued over twelve days of network development until the experiment is terminated. Cells are fed with fresh medium on DIV 5 and 9, following the recordings on those days. The entire volume of media in the well is exchanged and any vehicle or compound treatment is renewed. Complete details are found in OP-NHEERL/ISTD/SBB/TJS/2015-03-r0 (available on request, email shafer.tim@epa.gov). Measurement of the electrical activity is non-invasive, and recordings can be made from the same plate over multiple different days of the culture. In cortical neurons, this allows for the measurement of extracellular action potentials over the period during which networks form in the MEA plate.
For `CCOC(=O)CC(SP(=O)(OC)OC)C(=O)OCC` (stereo unspecified), the molecule was called inactive.

As to `C#CCC1=C(C)C(OC(=O)C2C(C=C(C)C)C2(C)C)CC1=O` (stereo unspecified), the molecule was classed as inactive. Take `CC(C)[C@H](C(=O)O[C@H](C#N)c1cccc(Oc2ccccc2)c1)c1ccc(Cl)cc1`: the AC50 is 3.13 µM (active).

Take `CN1COCN(Cc2cnc(Cl)s2)C1=N[N+](=O)[O-]`: the result was inactive.

For the molecule `CC(C)=CC1C(C(=O)OCN2C(=O)C3=C(CCCC3)C2=O)C1(C)C` (stereo unspecified), the result was inactive. Take `CCCSP(=O)(OCC)SCCC`: the result was inactive.

Regarding `COP(=O)(OC)C(O)C(Cl)(Cl)Cl` (stereo unspecified), the outcome was inactive.

As to `CN(C)[C@@H]1C(=O)C(C(N)=O)=C(O)[C@@]2(O)C(=O)C3=C(O)c4c(O)cccc4[C@@](C)(O)[C@H]3[C@H](O)[C@@H]12`, the molecule was called inactive. For `CCOP(=S)(OCC)OC(Cl)C(Cl)(Cl)Cl` (stereo unspecified), the half-maximal activity concentration (AC50) is 23.4 µM (active). For the molecule `S=C1NCCN1`, the call was inactive. Regarding `CCOP(=S)(OCC)Oc1ccc([N+](=O)[O-])cc1`, the call was inactive. For the molecule `CCOP(=O)(NC(C)C)Oc1ccc(SC)c(C)c1` (stereo unspecified), the outcome was inactive and the AC50 was 22 µM (active). As to `CCOP(=O)(SC(C)CC)N1CCSC1=O` (stereo unspecified), the molecule was classed as inactive.

Take `CC(=NC#N)N(C)Cc1ccc(Cl)nc1`: the outcome was inactive.

As to `CCOP(=O)(OCC)Oc1cc(C)nc(C(C)C)n1`, the molecule was classed as inactive.

As to `CCOP(=S)(OCC)Oc1ccc2c(C)c(Cl)c(=O)oc2c1`, the AC50 is 29.6 µM (active).

As for `C[N+]1(C)CCCCC1`, the result was inactive. Turning to `CC[C@H](C)[C@H]1O[C@]2(C=C[C@@H]1C)C[C@@H]1C[C@@H](C/C=C(\C)[C@@H](O[C@H]3C[C@H](OC)[C@@H](O[C@H]4C[C@H](OC)[C@@H](NC)[C@H](C)O4)[C@H](C)O3)[C@@H](C)/C=C/C=C3\CO[C@@H]4[C@H](O)C(C)=C[C@@H](C(=O)O1)[C@]34O)O2`, the AC50 was 6.97 nM (active) and 2.42 nM (active). With `CC(C)N(C(=O)SCC(Cl)=C(Cl)Cl)C(C)C`, the molecule was called inactive. As to `CCOP(=S)(OCC)SCCSCC`, the outcome was inactive. For `COP(=O)(NC(C)=O)SC` (stereo unspecified), the outcome was inactive. Consider `C[Si](Cn1cncn1)(c1ccc(F)cc1)c1ccc(F)cc1`, for which the call was inactive. In the case of `CC(Oc1cccc(Cl)c1)C(=O)O` (stereo unspecified), the molecule was classed as inactive.

Take `CSC1=N[C@@](C)(c2ccccc2)C(=O)N1Nc1ccccc1`: the molecule was classed as inactive.

For `CCOP(=S)(OCC)Oc1cc(C)nc(C(C)C)n1`, the AC50 is 50 µM (active) and the molecule was classed as inactive. For `CCCSP(=O)(OCC)Oc1ccc(Br)cc1Cl` (stereo unspecified), the outcome was inactive.

Take `CCOP(=S)(Oc1cnc(C(C)(C)C)nc1)OC(C)C` (stereo unspecified): the molecule was called inactive and the AC50 was 12.2 µM (active). On to `O=[N+]([O-])c1cc(C(F)(F)F)c(Cl)c([N+](=O)[O-])c1Nc1ncc(C(F)(F)F)cc1Cl`, for which the AC50 is 0.786 µM (active). Take `COP(=O)(OC)OC(Br)C(Cl)(Cl)Br` (stereo unspecified): the AC50 was 7.31 µM (active) and 13 µM (active). The same measure, in the same setting: in the case of `CON=C(C(=O)OC)c1ccccc1CON=C(C)c1cccc(C(F)(F)F)c1` it was 639 nM (active) and 964 nM (active). As for `CCCCSP(=O)(SCCCC)SCCCC`, the AC50 was 66.3 µM (active) and 11.5 µM (active). Turning to `CC1=NNC(=O)N(/N=C/c2cccnc2)C1`, the molecule was called inactive.

For the molecule `C=C(C)[C@H]1Cc2c(ccc3c2O[C@@H]2COc4cc(OC)c(OC)cc4[C@@H]2C3=O)O1`, the AC50 is 19.6 nM (active) and 16.2 nM (active).
